In PubChem BioAssay (Tox21) one finds Potency and outcome data, which are given here for six compounds.

Values joined by “and” are separate entries in the source; they are usually repeats but may differ in a detail not shown here. Equal entries are not always repeated. Records with an inconclusive call do not appear. A structure can be active in one record and inactive in another. Active and inactive are the calls of the source. Unless noted, the call rests on the fitted dose curve; in most records, active means well fitted curve in the direction sought with a large enough effect in the repeat runs; inconclusive means weak or mixed curves; inactive means no such curve, though single readings can be large; an effect the other way counts as inactive or inconclusive.

Experiment [1] is described as follows: qHTS assay to identify small molecule agonists of the peroxisome proliferator-activated receptor delta (PPARd) signaling pathway - cell viability counter screen (AID 743211). Further: nearly all actives have a fitted effect of over 55% in size. Further: potency means the concentration at half of the fitted maximal effect. In a few lines: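 PPARd-bla HEK293H cells (3000/well) were pre-incubated 5 h at 37 C, then exposed to compound for 17 h at 37 C. After 2 h with LiveBLAzer substrate, CellTiter-Glo was added to the same wells; luminescence read after 30 min at room temperature.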
In general terms: Quantitative high-throughput screening tests each substance at several concentrations.

Experiment [2] has as its target Peroxisome proliferator-activated receptor delta (Homo sapiens) (UniProt Q03181). The experiment can be described thus: qHTS assay to identify small molecule agonists of the peroxisome proliferator-activated receptor delta (PPARd) signaling pathway (AID 743212; calls by dose curve). In a few lines:
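GeneBLAzer PPARd UAS-bla HEK293H cells (beta-lactamase reporter under UAS control), plated and rested 5 h at 37 C, then exposed to compounds in DMSO at 37 C; LiveBLAzer B/G FRET substrate added, 2 h room temperature, fluorescence read.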

A short description of experiment [3]: qHTS assay to identify small molecule antagonists of the peroxisome proliferator-activated receptor delta (PPARd) signaling pathway - cell viability counter screen (AID 743213). Further: nearly all actives have a fitted effect of over 50% in size. Further: potency means the concentration at half of the fitted maximal effect. The essentials: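 PPARd-bla HEK293H cells (3000/well) got compound plus 300 nM L165041 agonist for 17 h at 37 C. Viability in the same wells came from CellTiter-Glo luminescence after 30 min at room temperature.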

Experiment [4] addresses Peroxisome proliferator-activated receptor delta (Homo sapiens) (UniProt Q03181). Description: qHTS assay to identify small molecule antagonists of the peroxisome proliferator-activated receptor delta (PPARd) signaling pathway (AID 743215; active means well fitted inhibition curve with a large enough effect in the signal ratio in the repeat runs, not every such curve was filed as active; the % refers to the signal ratio;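 further: cells stimulated with agonist L165041 at 300 nM final during compound exposure; series mostly up to about 62 µM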). In a few lines:
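Inhibition of L165041-driven (300 nM final) PPARd signaling is scored in HEK293H UAS-bla cells. Exposure lasts 17 h at 37 C; beta-lactamase activity is then read by FRET substrate fluorescence after 2 h at room temperature.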

A short description of experiment [5]: qHTS assay to identify small molecule antagonists of the farnesoid-X-receptor (FXR) signaling pathway - cell viability counter screen (AID 743221; active means well fitted cell-killing curve with a large enough effect in the repeat runs, not every such curve was filed as active; further: nearly all actives have a fitted effect of over 50% in size; further: potency means the concentration at half of the fitted maximal effect). In a few lines:
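GeneBLAzer FXR-UAS-bla HEK 293T cells, compound plus chenodeoxycholic acid (50 uM final), 16 h at 37 C. CellTiter-Glo added to the same wells after the beta-lactamase read; luminescence read after 30 min at room temperature as viability.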

Experiment [6] addresses Vitamin D3 receptor (Homo sapiens) (UniProt P11473). Description: qHTS assay to identify small molecule agonists of the vitamin D receptor (VDR) signaling pathway (AID 743222; calls by dose curve). The essentials: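 Quantitative HTS agonist-mode screen: compounds in DMSO were pin-transferred onto VDR-bla cells and incubated 16 h at 37C, 5% CO2. Reporter activity was detected with LiveBLAzer B/G FRET substrate after 2 h at room temperature.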

Experiment [7] shares this target. Description: qHTS assay to identify small molecule antagonists of the vitamin D receptor (VDR) signaling pathway (AID 743223; active means well fitted inhibition curve with a large enough effect in the signal ratio in the repeat runs, not every such curve was filed as active; the % refers to the signal ratio). The essentials:
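VDR-bla cells were treated with compound plus 3 nM final 1alpha,25-dihydroxyvitamin D3 for 16 h at 37C. Beta-lactamase reporter read by B/G FRET substrate fluorescence after 2 h at room temperature. qHTS format.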

The nature of experiment [8]: qHTS assay to identify small molecule agonists of the vitamin D receptor (VDR) signaling pathway - cell viability counter screen (AID 743224). Further: nearly all actives have a fitted effect of over 50% in size. Further: potency means the concentration at half of the fitted maximal effect. In a few lines: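 Viability is measured in the same wells as the VDR-bla reporter assay: after 16 h compound treatment and 2 h substrate loading, CellTiter-Glo is added and luminescence read 30 min later.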
Experiment [9] can be described thus: qHTS assay to identify small molecule agonists of the NFkB signaling pathway - cell viability counter screen (AID 1159515; calls by dose curve; further: series mostly up to about 61 µM; nearly all actives have a fitted effect of over 55% in size). In a few lines: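 Multiplexed viability readout: after the 5 hr compound exposure and 1.5 hr FRET substrate step, CellTiter-Glo reagent went into the same NFkB-bla ME-180 wells; ATP luminescence was measured after 30 min at room temperature.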

A short description of experiment [10]: qHTS assay to identify small molecule agonists of the endoplasmic reticulum stress response signaling pathway - cell viability counter screen (AID 1159517; calls by dose curve; further: series mostly up to about 61 µM; nearly all actives have a fitted effect of over 50% in size). The essentials:
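Luminescence readout: CellTiter-Glo, 30 min RT, same wells as the ESRE-bla reporter read. HeLa ESRE-bla, 1,500 cells/well, o/n 37 C; cpd 5 hr 37 C/5% CO2.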

Experiment [11] can be described thus: qHTS assay to identify small molecule antagonists of the retinoid-related orphan receptor gamma (ROR-gamma) signaling pathway - cell viability counter screen (AID 1159520). Further: nearly all actives have a fitted effect of over 50% in size. Further: potency means the concentration at half of the fitted maximal effect. The essentials:
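Tet-on ROR gamma CHO cells (1,000/well) were plated 4 hr, given compounds in DMSO for 2 hr at 37 C, then induced with 1 uM final doxycycline for 16 hr. Viability was read as ATP by CellTiter-Glo luminescence after 30 min.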

For experiment [12], the target named is Nuclear receptor ROR-gamma (Homo sapiens) (UniProt P51449). Description: qHTS assay to identify small molecule antagonists of the retinoid-related orphan receptor gamma (ROR-gamma) signaling pathway (AID 1159521; further: nearly all actives have a fitted effect of over 50% in size; further: potency means the concentration at half of the fitted maximal effect). The essentials:
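Tet-on ROR-gamma CHO cells with ROR response element-luciferase reporter; compounds added 2 hr before 1 uM doxycycline induction, then 16 hr at 37 C. Antagonism scored as decreased ONE-Glo luminescence.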

A short description of experiment [13]: qHTS assay to identify small molecule agonists of the AP-1 signaling pathway - cell viability counter screen (AID 1159525; calls by dose curve; further: nearly all actives have a fitted effect of over 55% in size). In a few lines: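 ME-180 AP-1-bla, 2500 cells/well, Opti-MEM + 0.5% dialyzed FBS; overnight 37 °C; cpd 15-pt titration, 5 h 37 °C; CellTiter-Glo 30 min RT; luminescence read; normalised to TOAB and DMSO controls.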
Experiment [14] is described as follows: qHTS assay to identify small molecule agonists of the AP-1 signaling pathway (AID 1159526; calls by dose curve).
For experiment [15], the target named is Bile acid receptor (Homo sapiens) (UniProt Q96RI1). The experiment can be described thus: qHTS assay to identify small molecule antagonists of the farnesoid-X-receptor (FXR) signaling pathway (AID 743217; active means well fitted inhibition curve with a large enough effect in the signal ratio in the repeat runs, not every such curve was filed as active; the % refers to the signal ratio). In a few lines: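 Antagonist mode against 50 uM (final) chenodeoxycholic acid stimulation in FXR-bla HEK 293T cells, 16 h at 37 °C. Inhibition detected as reduced beta-lactamase activity via LiveBLAzer B/G FRET fluorescence after 2 h at room temperature.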

A short description of experiment [16]: qHTS assay to identify small molecule agonists of the farnesoid-X-receptor (FXR) signaling pathway - cell viability counter screen (AID 743218). Further: nearly all actives have a fitted effect of over 45% in size. Further: potency means the concentration at half of the fitted maximal effect. The essentials: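 Cytotoxicity counter-screen run in parallel, same wells: FXR-UAS-bla HEK 293T cells dosed 16 h at 37 C, viability read by CellTiter-Glo luminescence after 30 min at room temperature.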
The target of experiment [17] is Bile acid receptor (Homo sapiens) (UniProt Q96RI1). The experiment can be described thus: qHTS assay to identify small molecule agonists of the farnesoid-X-receptor (FXR) signaling pathway (AID 743220; active means well fitted activation curve with a large enough effect in the signal ratio in the repeat runs, not every such curve was filed as active; the % refers to the signal ratio). The essentials: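 Beta-lactamase reporter under UAS control in GeneBLAzer FXR HEK 293T cells (5000/well) measured with LiveBLAzer FRET substrate after 2 h at room temperature. Compound exposure lasted 16 h at 37C.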

A short description of experiment [18]: qHTS assay to identify small molecule antagonists of the vitamin D receptor (VDR) signaling pathway - cell viability counter screen (AID 743225). Further: nearly all actives have a fitted effect of over 50% in size. Further: potency means the concentration at half of the fitted maximal effect. The essentials: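 VDR-UAS-bla HEK 293T cells were plated and incubated 4 h at 37C, then dosed with compound plus 3 nM (final) 1-alpha,25-dihydroxyvitamin D3 for 16 h. After the 2 h beta-lactamase read, viability in the same wells was read as CellTiter-Glo luminescence after 30 min at room temperature.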

The nature of experiment [19]: qHTS assay to identify small molecule agonists of the endoplasmic reticulum stress response signaling pathway (AID 1159516; active means well fitted activation curve with a large enough effect in the signal ratio in the repeat runs, not every such curve was filed as active; the % refers to the signal ratio). The essentials: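 Tox21 10K library screened in quantitative HTS format on ESRE-bla HeLa cells, a beta-lactamase reporter under ER stress response element control; 5 hr treatment, FRET read.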

Bile acid receptor (Homo sapiens), sequence (Q96RI1 whole entry, looked up): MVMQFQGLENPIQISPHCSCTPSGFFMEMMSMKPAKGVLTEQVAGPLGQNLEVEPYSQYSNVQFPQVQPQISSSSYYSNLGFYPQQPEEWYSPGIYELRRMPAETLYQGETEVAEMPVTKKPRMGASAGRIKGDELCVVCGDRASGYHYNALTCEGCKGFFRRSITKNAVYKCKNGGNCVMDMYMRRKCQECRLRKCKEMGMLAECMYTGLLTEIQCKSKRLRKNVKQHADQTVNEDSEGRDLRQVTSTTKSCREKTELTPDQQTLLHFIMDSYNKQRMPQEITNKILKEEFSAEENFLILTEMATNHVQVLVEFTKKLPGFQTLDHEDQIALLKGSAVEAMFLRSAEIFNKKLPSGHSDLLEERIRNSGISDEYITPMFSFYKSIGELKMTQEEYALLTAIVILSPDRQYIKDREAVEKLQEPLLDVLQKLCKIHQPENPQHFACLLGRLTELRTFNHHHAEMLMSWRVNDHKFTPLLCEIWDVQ
Vitamin D3 receptor (Homo sapiens), sequence (P11473 whole entry, looked up): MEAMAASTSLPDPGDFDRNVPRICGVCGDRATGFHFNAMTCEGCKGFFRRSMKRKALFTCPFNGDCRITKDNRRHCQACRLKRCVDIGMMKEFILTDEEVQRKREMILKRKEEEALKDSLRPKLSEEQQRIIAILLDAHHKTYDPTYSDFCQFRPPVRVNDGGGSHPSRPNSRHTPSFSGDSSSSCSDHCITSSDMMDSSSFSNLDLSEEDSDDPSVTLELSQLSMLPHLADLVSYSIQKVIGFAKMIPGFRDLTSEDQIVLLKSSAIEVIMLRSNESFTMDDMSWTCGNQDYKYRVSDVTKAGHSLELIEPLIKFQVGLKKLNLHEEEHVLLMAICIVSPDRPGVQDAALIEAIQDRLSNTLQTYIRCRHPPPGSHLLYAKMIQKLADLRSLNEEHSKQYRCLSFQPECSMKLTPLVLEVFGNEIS
Peroxisome proliferator-activated receptor delta (Homo sapiens), sequence (Q03181 whole entry, looked up): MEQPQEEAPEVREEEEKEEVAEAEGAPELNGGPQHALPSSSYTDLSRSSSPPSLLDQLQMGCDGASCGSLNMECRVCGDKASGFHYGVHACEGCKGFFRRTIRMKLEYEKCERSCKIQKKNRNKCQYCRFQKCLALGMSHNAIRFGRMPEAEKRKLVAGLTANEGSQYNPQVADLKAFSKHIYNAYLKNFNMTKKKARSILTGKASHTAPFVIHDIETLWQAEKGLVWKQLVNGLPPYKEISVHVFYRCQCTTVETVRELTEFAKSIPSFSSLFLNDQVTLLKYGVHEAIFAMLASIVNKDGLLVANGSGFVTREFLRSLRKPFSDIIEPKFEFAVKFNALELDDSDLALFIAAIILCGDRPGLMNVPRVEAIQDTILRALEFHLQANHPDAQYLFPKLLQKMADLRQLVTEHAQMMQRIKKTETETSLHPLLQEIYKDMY

As for `CCCCCCCCC(=O)NCc1ccc(O)c(OC)c1`, the Potency entry in [1], in experiment [2], in [3], in experiment [4], in experiment [5] and in experiment [8] was “inactive” throughout. Besides, the Potency result in [9], in experiment [10], in experiment [11], in [12] and in experiment [13] was “inactive” throughout. Moreover, the result in experiment [6], in experiment [7] and in [14] was inactive.
As to `Nc1c(Cl)cc([N+](=O)[O-])cc1Cl`, the Potency result in experiment [1], in experiment [2], in [4], in experiment [15], in experiment [8] and in experiment [18] was “inactive” in each case. Besides, the Potency result in experiment [9], in experiment [10], in experiment [11] and in experiment [13] was “inactive” each time. Moreover, the Potency result is “inactive and 4.36 µM (active)” in experiment [3]; 2.75 µM (active) in [16]; “inactive and 4.36 µM (active)” in [5]; “inactive and 27.3 µM (active)” in [12]. The compound was called inactive in experiment [17], in experiment [6], in experiment [7], in experiment [19] and in experiment [14].
`c1ccc(-c2cccc(-c3ccccc3)c2)cc1`: the Potency result in experiment [1], in experiment [3], in [15], in experiment [16], in [5] and in experiment [8] was “inactive” in each case. The Potency result in [18], in experiment [9], in experiment [10], in [11], in experiment [12] and in experiment [13] was “inactive” in each case. Further, the compound was classed as inactive in [17], in experiment [19] and in experiment [14].
With `O=c1oc2ccccc2c(O)c1C(CC(O)c1ccc(-c2ccc(Br)cc2)cc1)c1ccccc1` (centres undefined), the Potency entry in [1], in experiment [3], in experiment [15], in experiment [16], in experiment [5] and in experiment [8] was “inactive” each time. Also, the Potency entry in experiment [9], in experiment [11] and in experiment [13] was “inactive” in each case. Also, the Potency in [12] was 57.9 µM (active).
Turning to `C#CCOS(=O)OC1CCCCC1Oc1ccc(C(C)(C)C)cc1` (centres undefined), the Potency entry was “inactive and 24.5 µM (active)” in experiment [1]; 6.92 µM (active) in experiment [8]; 38.9 µM (active) in experiment [18]; 30.7 µM (active) and 54.5 µM (active) in [11]; 1.94 µM (active) and 3.86 µM (active) in [12]. Also, the Potency result in experiment [2], in experiment [3], in experiment [4], in experiment [15], in experiment [16] and in experiment [5] was “inactive” each time. The Potency entry in [9], in [10] and in experiment [13] was “inactive” in each case. Further, the compound was classed as inactive in experiment [17] and in [19].
`C#C[C@]1(O)CC[C@H]2[C@@H]3CCC4=CC(=O)CC[C@]4(C)[C@H]3CC[C@@]21C`: the Potency entry in [1], in [2], in experiment [3], in [4], in [15] and in experiment [5] was “inactive” each time. Also, the Potency result in [8], in [9], in experiment [10], in [11], in [12] and in experiment [13] was “inactive” throughout. Moreover, the call in experiment [17], in experiment [19] and in [14] was inactive.
